Reference: PubChem BioAssay AID2147 (National Center for Advancing Translational Sciences (NCATS), 2009)
The campaign covered roughly 230,000 compounds. About 3,600 (1.6%) were called active. Where a call stands in place of a potency, no number is given. Another 15% or so got no clear call; they are omitted. The call rests on the fitted dose curve; in most records, active means well fitted inhibition curve with a large enough effect (not every such curve was filed as active); inconclusive means small, poorly fitted or top-dose-only effect, or another doubt; inactive means no such curve, though single readings can be large or run the other way. This excerpt belongs to a sample that is enriched for actives.
Further: nearly all actives have a fitted effect of over 50% in size.
Potency means the concentration at half of the fitted maximal effect.

What follows are compounds tested against Lysine-specific demethylase 4E (Homo sapiens) (UniProt B2RXH2) (assay: qHTS Assay for Inhibitors of Human Jumonji Domain Containing 2E (JMJD2E)). Conditions: JMJD2E catalytic domain, FDH-coupled NADH fluorescence (FDH is formaldehyde dehydrogenase); series mostly up to 57.1 µM.
Sequence of Lysine-specific demethylase 4E (Homo sapiens) (B2RXH2 1-337 limits assumed): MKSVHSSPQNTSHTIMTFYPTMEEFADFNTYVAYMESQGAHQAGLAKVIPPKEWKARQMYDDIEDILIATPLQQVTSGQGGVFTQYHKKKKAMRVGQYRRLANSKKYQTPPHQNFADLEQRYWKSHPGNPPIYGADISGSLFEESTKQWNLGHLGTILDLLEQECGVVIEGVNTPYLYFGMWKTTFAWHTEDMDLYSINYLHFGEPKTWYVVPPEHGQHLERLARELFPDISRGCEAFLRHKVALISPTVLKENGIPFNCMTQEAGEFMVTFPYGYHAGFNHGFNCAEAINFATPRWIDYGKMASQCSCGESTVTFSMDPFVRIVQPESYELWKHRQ
Text: Assay Provider: Structural Genomics Consortium [SGC] Screening Center PI: Austin, C.P. Screening Center: NIH Chemical Genomics Center [NCGC] The fine interplay among methylation states of several lysine residues on the tails of histone proteins is a major determinant of the transcriptional state of the associated DNA coding regions and is commonly referred to as the histone code. Histone lysine demethylases catalyze the removal of methyl groups from methylated lysine sidechains on histones H3 and H4, thus antagonizing the reactions catalyzed by histone lysine methyltransferases. […] In search for novel inhibitors of JMJD2E demethylase, a member of the largest set of histone demethylases belonging to the Fe(II) and 2-oxoglutarate oxygenase (2OG) superfamily, we performed a quantitative high-throughput screen (Inglese 2006) by using an assay which utilizes a trimethylated peptide substrate corresponding to a fragment of histone H3 (sequence ARKme3STGGK) with detection of the formaldehyde co-product in real time by a formaldehyde dehydrogenase (FDH) coupled reaction. FDH catalyzes oxidation of formaldehyde to formic acid with the concomitant reduction of the non-fluorescent beta-nicotinamide adenine dinucleotide hydrate (NAD+) cofactor to the fluorescent NADH co-product. References: Inglese, J., Auld, D., Jadhav, A., Johnson, R., Simeonov, A., Yasgar, A., Zheng, W. and Austin, C. Proc Natl Acad Sci USA 2006, 103, 11473-11478. N. R. Rose, S. S. Ng, J. Mecinovic, B. M. Lienard, S. H. Bello, Z. Sun, M. A. McDonough, U. Oppermann and C. J. Schofield, J Med Chem, 2008, 51, 7053-7056. Sakurai, M., Rose, N., Schultz, L., Quinn, A., Jadhav, A., Ng, S., Oppermann, U., Schofield, C.J. and Simeonov, A. Mol BioSystems 2009, in press. S. Michael, D. Auld, C. Klumpp, A. Jadhav, W. Zheng, N. Thorne, C. Austin, J. Inglese and A. Simeonov, Assay Drug Dev Technol, 2008, 6, 637-657.
Reagents and Controls: Ferrous ammonium sulfate, (+)-sodium L-ascorbate, beta-nicotinamide adenine dinucleotide hydrate (NAD+), Tween-20, formaldehyde dehydrogenase from P. putida (FDH), and disodium 2-oxoglutarate were from Sigma (St. Louis, MO). Black solid-bottom 384-well or 1,536-well assay plates were from Greiner Bio-One (Monroe, NC). Enzyme was supplied by Prof. Udo Oppermann, SGC-Oxford. The catalytic domain of human JMJD2E (residues 1-337) was produced as an N-terminally His6-tagged protein in E. coli, and purified by Ni-affinity chromatography and size-exclusion chromatography, and stored in HEPES 50 mM/ NaCl 500 mM pH 7.5, as reported in Rose 2008. The trimethylated histone peptide substrate ARK(me3)STGGK was synthesized and HPLC-purified by the Tufts University Core Facility (Boston, MA). Substrate solution (Sakurai 2009) contained 50 uM ARK(me3)STGGK, 0.00025 U/uL FDH, 50 uM 2-oxoglutarate, 250 uM NAD+, 1 mM ascorbate, and 10 uM ferrous ammonium sulfate. Controls and plate map: Buffer (150 mM HEPES pH 7.5 containing 0.01% Tween-20) in columns 3 and 4 as negative control (no enzyme) and 100 nM JMJD2E final concentration in columns 1,2, and 5-48. Assay Steps: Enzyme and buffer solutions (3 uL) were dispensed into a 1,536-well Greiner black solid-bottom assay plate. The library compounds (23 nL) were transferred using a Kalypsys pintool equipped with 1,536-pin array. The plate was incubated at room temperature (15 min), and then a 1 uL aliquot of substrate solution was added to initiate the reaction. The plate was transferred to ViewLux imager where an initial reading using standard UV optics (Ex 340 nm, Em 450 nm) was obtained. The plate was then removed from the reader, incubated for 30 minutes at room temperature, and returned to the reader for a second fluorescence reading. A fully automated robotic screening system (Kalypsys Inc, San diego, CA) was used to perform the above steps as described previously (Michael 2008). […]
With `O=C(OCC1O[C@@H](OC(=O)c2cc(O)c(O)c(O)c2)[C@@H](OC(=O)c2cc(O)c(O)c(O)c2)[C@@H](OC(=O)c2cc(O)c(O)c(O)c2)[C@@H]1OC(=O)c1cc(O)c(O)c(O)c1)c1cc(O)c(O)c(O)c1` (stereo not given in full) the Potency was 3.16 µM (active).
For `C[C@H]1CC[C@@]2(NC1)O[C@@H]1C[C@H]3[C@@H]4CC=C5C[C@@H](O)CC[C@]5(C)[C@@H]4CC[C@]3(C)[C@@H]1[C@@H]2C`, the Potency was “inactive”.
In the case of `Fc1ccc(C2N3CCCN23)cc1` (stereo not given), the Potency is reported as “inactive”.
In the case of `CCOC(=O)C1SC2(C(F)(F)C(F)F)CC1(O)c1c(c(OC)c3occc3c1OC)O2` (stereo not given), the Potency is reported as “inactive”.
For `Cc1cccc(OP(=O)(Oc2cccc(C)c2)OC(c2ccccc2)C(F)(F)F)c1` (stereo not given), the Potency was “inactive”.
`Cc1cccc(N2C(=O)NC(=O)/C(=C\c3cnn(-c4ccccc4)c3)C2=O)c1` was tested, and the Potency was “inactive”.
With `COc1ccccc1N1CCN(C(CNC(=O)Oc2ccccc2)c2cccnc2)CC1` (stereo not given) the Potency was “inactive”.
With `Cc1ccccc1N1C(=O)NC(=O)/C(=C\c2cc(C)n(C)c2C)C1=O` the Potency was “inactive”.
`C[C@]12CC[C@@H]3C(=CCc4cc(O)ccc43)[C@@H]1CCC2=O` was tested, and the Potency was “inactive”.
For `Cc1ccc(N2C(=O)NC(=O)C(CCc3ccncc3)(Cc3cccc(Cl)c3Cl)C2=O)cc1` (stereo not given), the Potency was “inactive”.
In the case of `CC(=O)c1c(O)c(C)c(O)c(Cc2c(O)c3c(c(C(=O)/C=C\c4ccccc4)c2O)OC(C)(C)C=C3)c1O`, the Potency is reported as 20 µM (active).
With `COc1cccc(N2C(=O)NC(=O)/C(=C\c3ccc([N+](=O)[O-])s3)C2=O)c1` the Potency was 17.8 µM (active).
For `N#Cc1c(Cl)c(Cl)c(Cl)c(C#N)c1Cl`, the Potency was “inactive”.
For `O=C(COC(=O)c1ccccc1)Nc1ccc(Cl)cc1C(=O)c1ccccc1`, the Potency was “inactive”.
For `C/C(=C\C=C/[C@@H](C)C(=O)O)[C@H]1CN[C@H](C(=O)O)[C@@H]1CC(=O)O`, the Potency was 12.6 µM (active).
`CC1=C(C(=O)Nc2ccccc2)S(=O)(=O)CCO1` was tested, and the Potency was “inactive”.
For `CNCC[C@H](Oc1ccc(C(F)(F)F)cc1)c1ccccc1`, the Potency was “inactive”.
In the case of `O=c1[nH]c(=O)n(Cc2ccccc2)c(O)c1/C=N/Nc1c(F)c(F)c(F)c(F)c1F`, the Potency is reported as “inactive”.
`CC/C(=N\NC(=O)c1ccccc1O)c1c(O)n(Cc2ccccc2)c(=O)[nH]c1=O` was tested, and the Potency was 25.1 µM (active).
For `CNC(C)[C@@H](O)c1ccccc1` (stereo not given in full), the Potency was “inactive”.
For `CC1CCCCN1Cc1cccnc1` (stereo not given), the Potency was 20 µM (active).
For `COC1=C[C@]23CCCN2CCc2cc4c(cc2[C@@H]3[C@@H]1O)OCO4`, the Potency was “inactive”.
For `CC[C@H]1CN2CCc3cc(OC)c(OC)cc3[C@@H]2C[C@@H]1C[C@H]1NCCc2cc(OC)c(OC)cc21`, the Potency was “inactive”.
`CCCCC/C=C\C/C=C\C/C=C\C=C\[C@H](CCCC(=O)O)OO` was tested, and the Potency was “inactive”.
In the case of `COc1cccc(CN2CCCC(C(=O)c3ccccc3SC)C2)c1O` (stereo not given), the Potency is reported as “inactive”.
In the case of `c1cncc(CNC2=NCCC2)c1`, the Potency is reported as “inactive”.
`COc1ccc(C(=O)CC2C(=O)N(C)C(=O)N(C)C2=O)cc1` was tested, and the Potency was “inactive”.
For `CNC(=O)O/N=C(\N)Cc1csc2ccc(Cl)cc12`, the Potency was “inactive”.
`CC1=C2C(=O)C3C(CC=C4CC(OC5OC(O)C(O)C(O)C5CO)CCC43C)C2CCC12OC1CC(C)CNC1C2C` (stereo not given) was tested, and the Potency was “inactive”.
For `O=c1oc2ccccc2c(O)c1C(c1ccccc1O)c1c(O)c2ccccc2oc1=O`, the Potency was “inactive”.
For `CN(C)CC1CCCCC1OC(=O)c1ccc(Cl)c(Cl)c1` (stereo not given), the Potency was “inactive”.
For `O=C(Cn1c(=O)n(CC2CS2)c2ccccc21)N1CCCCC1` (stereo not given), the Potency was “inactive”.
With `C[N+]12CN3CN(CN(C3)C1)C2` the Potency was “inactive”.
For `CN(C)C1C(=O)C(C(N)=O)=C(O)[C@@]2(O)C(=O)C3=C(O)c4c(O)cccc4[C@@](C)(O)C3C[C@@H]12` (stereo not given in full), the Potency was 10 µM (active).
For `CCC(=NCCc1ccccc1)c1c(O)n(C2CCCCC2)c(=O)[nH]c1=O`, the Potency was “inactive”.
